# Assay results reported in PubChem BioAssay (Tox21).
# Records with an inconclusive call do not appear. A number with no mark means an inactive call. Calls come from the whole dose curve.
# Experiment: qHTS assay to identify small molecule agonists of the NFkB signaling pathway - cell viability counter screen (AID 1159515); note: nearly all actives have a fitted effect of over 55% in size
# Details: NFkB-bla ME-180 viability, CellTiter-Glo luminescence, 5 h; series mostly up to 61 µM; activity, negative = cytotoxic: at the top concentration
# Description: National Center for Advancing Translational Sciences [NCATS]
# NIH Chemical Genomics Center [NCGC]
# U.S. Environmental Protection Agency [EPA]
# National Institutes of Environmental Health Sciences [NIEHS]
# National Toxicology Program [NTP]
# U.S. Food and Drug Administration [FDA]
# Transcription factors and their stimulated target gene expression play pivotal roles across many cellular processes including responses to environmental stimuli. Proper regulation of associated pathways is critical to maintain cell health and function. Constitutive activation of transcription factor pathways has been implicated in tumors as it may block cellular functions such as apoptosis and lead to invasion and metastasis. One important transcription factor that stimulates gene expression in response to cytokines, UV radiation, and other stimuli is nuclear factor-kappa B (NFkB). To measure activation of the NFkB pathway, the CellSensor NFkB-bla ME-180 cell line (Life Technologies, Carlsbad, CA) that stably expresses beta-lactamase reporter gene under the regulation of a NF-kB response element was used. This assay allows measurement of the NFkB pathway activity induced by compounds in a ME-180 cell line. This system quantitates NF-kB activity using a FRET-based assay system where beta-lactamase expression disrupts FRET, allowing for fluorescent measurement of activity. This cell line has been used to screen the Tox21 10K compound library and to identify compounds that induce the NFkB pathway activity. The cytotoxicity of the Tox21 compound library against the NFkB-bla ME-180 cell line was tested in parallel by measuring cell viability using the CellTiter-Glo assay in the same wells.
# Tox21 Assay Protocol Summary:
# NFkB-bla ME-180 cells were dispensed at 2,000 cells/6 uL of assay medium per well into black wall/clear-bottom 1536-well plates using a Multidrop Combi (ThermoFisher Scientific, Waltham, MA) dispenser. After the assay plates were incubated at 37 C and 5% CO2 for an overnight, 23 nL of compounds dissolved in DMSO, positive controls or DMSO only was transferred to the assay plate by a Pintool station (Kalypsys, San Diego, CA). The assay plates were incubated at 37 C and 5% CO2 for 5 hr. One uL of LiveBLAzer B/G FRET substrate (Life Technologies) was added using a Flying Reagent Dispenser (Aurora Discovery, San Diego, CA) and the plates were incubated at room temperature for 1.5 hr. Fluorescence intensity (405 nm excitation, 460 nm and 530 nm emissions) was measured using an Envision plate reader (PerkinElmer, Shelton, CT). For cytotoxicity, 3 ul/well of CellTiter-Glo reagent was added into the assay plates using an FRD. After 30 min incubation at room temperature, the luminescence intensity was measured using a ViewLux plate reader (PerkinElmer).
# % is set by controls: 0 for no effect and ±100 for the full control effect.
row,Structure (SMILES),"activity, negative = cytotoxic"
1,O=C(O)c1cc(C(=O)O)cc(C(=O)O)c1,-14.6% [at 78.8 µM]
2,CNCCO,-3.87%
3,CCCO[Si](OCCC)(OCCC)OCCC,-3.04%
4,CCCC(C)C(=O)OCC (stereo not given),19%
5,CN(C)CCCCCCN(C)C,0.091% [at 78.8 µM]
6,O=C(c1ccccc1O)c1ccccc1O,-11.1%
7,O=C(CO)[C@@H](O)[C@H](O)[C@H](O)CO,-5.44% [at 78.8 µM]
8,O=C(O)CCSCCC(=O)O,4.07%
9,CCCCCC(C)N (stereo not given),5.37%
10,CO[C@@]1(NC(=O)CSC[C@@H](N)C(=O)O)C(=O)N2C(C(=O)O)=C(CSc3nnnn3C)CS[C@@H]21,6.39%
11,c1ccc(CCc2ccccc2)cc1,-4.94%
12,O=Cc1cccc(Br)c1,-4.68% [at 78.8 µM]
13,C=COCC1CCC(COC=C)CC1 (stereo not given),0.333%
14,Clc1cc(Cl)c(Cl)nc1Cl,7.9%
15,CCOC(=O)c1cnc2c(cnn2CC)c1NN=C(C)C,5.33%
16,C=CCCCCCCCCC(=O)OCC,-4.08%
17,CC(=O)C1CCCCC1=O (stereo not given),2.61%
18,c1ccc2sc(SN3CCOCC3)nc2c1,-13.8%
19,O=C(O)CC(C(=O)O)S(=O)(=O)O (stereo not given),0.875%
20,COC(=O)C1=C(C)NC(C)=C(C(=O)OC(C)C)C1c1cccc2nonc12 (stereo not given),-12.3%

row,Structure (SMILES),"activity, negative = cytotoxic"
1,CO[C@@]1(NC(=O)C(C(=O)O)c2ccc(O)cc2)C(=O)N2C(C(=O)O)=C(CSc3nnnn3C)CO[C@@H]21 (stereo not given in full),5.99%
2,CCC1C(=O)OCC1Cc1cncn1C (stereo not given),-6.79%
3,C=CCCC(=O)O,5.78%
4,CCCCCCC1CCC(=O)O1 (stereo not given),2.57% [at 78.8 µM]
5,C=CC(C)(CCC=C(C)C)OC(=O)CC (stereo not given),13.3%
6,CC1(C)[C@@H]2CC[C@@]1(C)[C@H](O)C2,-3.24%
7,C[N+](C)(CCOc1ccccc1)Cc1cccs1,0.145%
8,CO[Si](C)(OC)c1ccccc1,-3.48%
9,CN1CC(=O)N/C1=N/C(=O)Nc1cccc(Cl)c1,1.87%
10,CCN(CC#N)c1cccc(C)c1,4.44%
11,CCCCCCCCCC[N+](C)(C)[O-],-14.8%
12,CC(C)COC(=O)c1ccc(N)cc1,4.93%
13,CCC(C)(CN(C)C)OC(=O)c1ccccc1 (stereo not given),3.99%
14,CCCCCCCCN1CCCC1=O,6.45%
15,CCCCc1ccc2c(n1)[C@@H](c1ccc(OC)cc1C[C@H](C)C(=O)O)[C@H](C(=O)O)[C@H]2c1ccc2c(c1)OCO2,4.25%
16,c1ccc(Cc2ccccc2)cc1,-10.6%
17,CCCCCCC#CC(=O)OC,22.2%
18,CCCCCC(=O)OCCc1ccccc1,4.32%
19,C=CC(=O)OCCCl,2.79% [at 78.8 µM]
20,Cc1nc2ccc(CN(C)c3ccc(C(=O)N[C@@H](CCC(=O)O)C(=O)O)s3)cc2c(=O)[nH]1,5.09%
